From PubChem BioAssay (EPA / NIEHS)
Inconclusive results are not listed. Calls of active or inactive are those of the source. Rule for the calls, unless noted: active = hit-call score of the fitted dose curve at least 0.9, where 1 is the maximum; inconclusive = response in the unintended direction; inactive = score below 0.9.

Legend:
[1] = biological target: rat Adenylate Cyclase, Forskolin Stimulated, Adcy5 (gene 64532) (UniProt Q04400); test: NVS_ENZ_rACFSKBinding: NovaScreen (NVS) Enzymatic Assay for rat Adenylate Cyclase, Forskolin Stimulated (AID 2283232)
Sequence of rat Adenylate Cyclase, Forskolin Stimulated, Adcy5 (gene 64532) (Q04400 whole entry, looked up): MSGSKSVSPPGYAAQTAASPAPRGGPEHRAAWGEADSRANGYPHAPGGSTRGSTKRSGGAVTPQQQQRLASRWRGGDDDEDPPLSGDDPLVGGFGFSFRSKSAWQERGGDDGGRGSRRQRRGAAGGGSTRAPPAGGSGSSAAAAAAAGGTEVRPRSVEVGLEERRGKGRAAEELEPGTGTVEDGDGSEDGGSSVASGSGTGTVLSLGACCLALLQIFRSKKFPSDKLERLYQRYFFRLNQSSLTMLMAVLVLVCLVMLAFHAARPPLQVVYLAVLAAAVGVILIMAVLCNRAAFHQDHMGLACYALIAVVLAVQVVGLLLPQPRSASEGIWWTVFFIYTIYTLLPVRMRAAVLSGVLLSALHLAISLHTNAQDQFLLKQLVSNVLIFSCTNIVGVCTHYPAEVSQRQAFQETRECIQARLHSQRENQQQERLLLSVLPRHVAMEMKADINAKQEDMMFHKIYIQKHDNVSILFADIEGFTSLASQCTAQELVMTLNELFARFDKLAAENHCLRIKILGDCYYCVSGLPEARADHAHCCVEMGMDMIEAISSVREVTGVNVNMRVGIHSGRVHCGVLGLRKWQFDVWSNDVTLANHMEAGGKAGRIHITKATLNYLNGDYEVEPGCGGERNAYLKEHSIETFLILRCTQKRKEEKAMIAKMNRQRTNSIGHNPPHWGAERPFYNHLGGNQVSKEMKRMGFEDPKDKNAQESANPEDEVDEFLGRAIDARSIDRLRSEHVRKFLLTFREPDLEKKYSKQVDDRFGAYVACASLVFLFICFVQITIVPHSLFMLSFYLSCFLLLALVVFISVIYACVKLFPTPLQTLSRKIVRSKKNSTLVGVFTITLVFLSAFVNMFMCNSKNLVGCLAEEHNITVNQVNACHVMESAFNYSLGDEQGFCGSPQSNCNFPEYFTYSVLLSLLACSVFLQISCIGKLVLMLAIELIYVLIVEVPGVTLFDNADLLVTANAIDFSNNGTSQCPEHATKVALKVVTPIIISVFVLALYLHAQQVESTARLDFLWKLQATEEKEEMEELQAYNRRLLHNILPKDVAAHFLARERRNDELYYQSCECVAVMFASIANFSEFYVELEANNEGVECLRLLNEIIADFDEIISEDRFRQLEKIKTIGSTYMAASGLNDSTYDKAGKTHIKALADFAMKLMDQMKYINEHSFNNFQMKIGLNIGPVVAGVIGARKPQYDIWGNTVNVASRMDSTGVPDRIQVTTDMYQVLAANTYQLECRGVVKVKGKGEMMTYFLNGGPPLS
How it was run: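 Rat forebrain membrane preparation, cell-free, read 1 h after dosing by filter-based scintillation counting. Primary screen in duplicate at 25 uM; actives (e.g. ≥30% inhibition) rerun in concentration-response up to 50 uM; fit versus DMSO.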

[2] = biological target: rat Monoamine Oxidase, MAO-B, Central (MAOBC), Maob (gene 25750) (UniProt P19643); test: NVS_ENZ_rMAOBC: NovaScreen (NVS) Enzymatic Assay for rat Monoamine Oxidase, MAO-B, Central (MAOBC) (AID 2283238)
Sequence of rat Monoamine Oxidase, MAO-B, Central (MAOBC), Maob (gene 25750) (P19643 whole entry, looked up): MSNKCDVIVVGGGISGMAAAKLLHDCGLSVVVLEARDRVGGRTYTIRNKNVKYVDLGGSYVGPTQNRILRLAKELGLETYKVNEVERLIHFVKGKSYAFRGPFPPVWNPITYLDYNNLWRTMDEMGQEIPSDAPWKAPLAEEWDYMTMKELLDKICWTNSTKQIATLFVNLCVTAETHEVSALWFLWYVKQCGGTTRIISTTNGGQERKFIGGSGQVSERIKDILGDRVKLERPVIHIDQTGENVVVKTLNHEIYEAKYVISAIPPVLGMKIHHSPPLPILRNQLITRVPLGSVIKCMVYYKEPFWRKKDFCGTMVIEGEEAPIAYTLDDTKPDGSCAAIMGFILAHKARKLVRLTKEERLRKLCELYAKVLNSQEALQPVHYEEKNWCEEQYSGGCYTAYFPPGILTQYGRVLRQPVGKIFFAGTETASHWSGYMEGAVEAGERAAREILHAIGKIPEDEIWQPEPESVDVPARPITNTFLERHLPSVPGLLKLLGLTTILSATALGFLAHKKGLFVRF
How it was run: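 MAO-B activity in rat brain tissue preparation, cell-free, measured radiometrically by scintillation counting 1.17 h after dosing. Screened in duplicate at 25 uM; actives then in concentration-response up to 50 uM. Loss of signal versus DMSO scored.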

[3] = biological target: rat Monoamine Oxidase, MAO-B, Peripheral (MAOBP), Maob (gene 25750) (UniProt P19643); test: NVS_ENZ_rMAOBP: NovaScreen (NVS) Enzymatic Assay for rat Monoamine Oxidase, MAO-B, Peripheral (MAOBP) (AID 2283242)
Sequence of rat Monoamine Oxidase, MAO-B, Peripheral (MAOBP), Maob (gene 25750) (P19643 whole entry, looked up): as above

[4] = tested on: rat Monoamine Oxidase, MAO-A, Central (MAOAC), gene 29253; test: NVS_ENZ_rMAOAC: NovaScreen (NVS) Enzymatic Assay for rat Monoamine Oxidase, MAO-A, Central (MAOAC) (AID 2283243);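 note: potency refers to inhibition seen as signal drop below DMSO baseline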
How it was run: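 Rat brain tissue extract served as the cell-free enzyme source; activity was measured by radiometric scintillation counting 1.5 hours after compound addition. Loss of signal relative to DMSO baseline indicated inhibition; primary screen at 25 uM in duplicate.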

[5] = biological target: rat Acetylcholinesterase (AChE), Ache (gene 83817) (UniProt P37136); test: NVS_ENZ_rAChE: NovaScreen (NVS) Enzymatic Assay for rat Acetylcholinesterase (AChE) (AID 2283233)
Sequence of rat Acetylcholinesterase (AChE), Ache (gene 83817) (P37136 whole entry, looked up): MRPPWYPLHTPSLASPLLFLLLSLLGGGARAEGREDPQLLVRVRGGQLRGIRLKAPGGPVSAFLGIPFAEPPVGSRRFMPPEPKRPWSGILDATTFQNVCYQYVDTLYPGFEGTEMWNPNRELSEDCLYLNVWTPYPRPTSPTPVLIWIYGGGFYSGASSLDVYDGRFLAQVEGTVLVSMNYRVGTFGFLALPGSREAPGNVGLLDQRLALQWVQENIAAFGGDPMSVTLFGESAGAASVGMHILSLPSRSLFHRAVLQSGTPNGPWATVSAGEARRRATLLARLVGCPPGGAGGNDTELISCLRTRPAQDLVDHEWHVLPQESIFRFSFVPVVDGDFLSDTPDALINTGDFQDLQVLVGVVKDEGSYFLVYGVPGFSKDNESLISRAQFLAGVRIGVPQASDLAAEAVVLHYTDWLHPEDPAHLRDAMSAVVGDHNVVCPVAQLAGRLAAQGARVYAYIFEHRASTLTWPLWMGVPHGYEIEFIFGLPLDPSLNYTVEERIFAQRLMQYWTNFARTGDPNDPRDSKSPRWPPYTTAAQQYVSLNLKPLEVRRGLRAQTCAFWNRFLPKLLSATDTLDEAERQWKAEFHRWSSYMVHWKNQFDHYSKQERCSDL
How it was run: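 Rat brain membrane acetylcholinesterase activity measured colorimetrically 0.33 h after compound addition, loss of signal relative to DMSO. Primary screen in duplicate at 25 uM; actives re-run as concentration-response with 50 uM top concentration.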

[6] = biological target: Voltage-dependent N-type calcium channel subunit alpha-1B (Rattus norvegicus) (UniProt Q02294); test: NVS_IC_rCaChN: NovaScreen (NVS) Ion Channel Assay for rat Calcium Channel, Type N (CaChN) (AID 2283317)
[7] = biological target: rat Neurotensin Receptor (NTS), Ntsr1 (gene 366274) (UniProt P20789); test: NVS_GPCR_rNTS: NovaScreen (NVS) G Protein-Coupled Receptor Assay for rat Neurotensin Receptor (NTS) (AID 2283308)
Sequence of rat Neurotensin Receptor (NTS), Ntsr1 (gene 366274) (P20789 whole entry, looked up): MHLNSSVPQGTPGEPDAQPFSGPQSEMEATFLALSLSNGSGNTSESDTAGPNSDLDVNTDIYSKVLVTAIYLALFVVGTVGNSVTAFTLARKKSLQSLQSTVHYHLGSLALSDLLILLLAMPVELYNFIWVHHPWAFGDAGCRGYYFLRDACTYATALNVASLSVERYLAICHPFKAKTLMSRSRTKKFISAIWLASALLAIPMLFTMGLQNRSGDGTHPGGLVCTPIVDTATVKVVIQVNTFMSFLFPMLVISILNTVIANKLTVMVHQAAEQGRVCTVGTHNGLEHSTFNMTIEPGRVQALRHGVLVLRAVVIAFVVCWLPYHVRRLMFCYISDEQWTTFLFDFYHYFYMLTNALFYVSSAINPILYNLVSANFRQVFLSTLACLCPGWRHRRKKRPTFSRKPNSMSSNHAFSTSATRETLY
How it was run: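 Rat forebrain membranes; radioligand binding with competitive displacement, read by filter-based scintillation counting 1 h after dosing. Primary screen in duplicate at 25 uM; actives (e.g., 30% inhibition) rerun in concentration-response up to 50 uM, loss-of-signal versus DMSO.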

[8] = biological target: Norway rat Vesicular Monoamine Transporter (VMAT2), neurotransmitter transporter, Slc18a2 (gene 25549) (UniProt Q01827); test: NVS_TR_rVMAT2: NovaScreen (NVS) Transporter Assay for Norway rat Vesicular Monoamine Transporter (VMAT2), neurotransmitter transporter (AID 2283376);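 note: actives lower the bound radioligand signal below the DMSO level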
Sequence of Norway rat Vesicular Monoamine Transporter (VMAT2), neurotransmitter transporter, Slc18a2 (gene 25549) (Q01827 whole entry, looked up): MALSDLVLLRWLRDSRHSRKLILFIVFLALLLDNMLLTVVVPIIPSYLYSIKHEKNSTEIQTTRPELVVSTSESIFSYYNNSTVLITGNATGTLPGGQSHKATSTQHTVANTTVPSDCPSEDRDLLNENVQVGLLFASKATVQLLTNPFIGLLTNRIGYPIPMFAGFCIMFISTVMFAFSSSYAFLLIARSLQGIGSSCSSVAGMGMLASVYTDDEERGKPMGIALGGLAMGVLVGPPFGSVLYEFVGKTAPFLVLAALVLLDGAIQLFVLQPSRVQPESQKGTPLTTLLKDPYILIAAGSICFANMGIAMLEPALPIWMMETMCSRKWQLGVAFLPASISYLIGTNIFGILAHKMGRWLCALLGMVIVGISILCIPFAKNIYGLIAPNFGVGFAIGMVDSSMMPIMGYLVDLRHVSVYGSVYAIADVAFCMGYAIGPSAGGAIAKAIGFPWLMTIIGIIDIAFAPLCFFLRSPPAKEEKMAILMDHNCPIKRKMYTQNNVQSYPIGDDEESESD
How it was run: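 Radioligand displacement binding on rat forebrain tissue preparation, filter-based scintillation read-out 1 hour after dosing. Primary screen in duplicate at 25 uM, then concentration series for actives; loss of signal versus DMSO.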

[9] = biological target: bovine Estrogen Receptor (ER), ESR1 (gene 407238) (UniProt P49884); test: NVS_NR_bER: NovaScreen (NVS) Nuclear Receptor Binding Assay for bovine Estrogen Receptor (ER) (AID 2283345);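 note: actives lower the bound radioligand count which means they displace the ER ligand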
Sequence of bovine Estrogen Receptor (ER), ESR1 (gene 407238) (P49884 whole entry, looked up): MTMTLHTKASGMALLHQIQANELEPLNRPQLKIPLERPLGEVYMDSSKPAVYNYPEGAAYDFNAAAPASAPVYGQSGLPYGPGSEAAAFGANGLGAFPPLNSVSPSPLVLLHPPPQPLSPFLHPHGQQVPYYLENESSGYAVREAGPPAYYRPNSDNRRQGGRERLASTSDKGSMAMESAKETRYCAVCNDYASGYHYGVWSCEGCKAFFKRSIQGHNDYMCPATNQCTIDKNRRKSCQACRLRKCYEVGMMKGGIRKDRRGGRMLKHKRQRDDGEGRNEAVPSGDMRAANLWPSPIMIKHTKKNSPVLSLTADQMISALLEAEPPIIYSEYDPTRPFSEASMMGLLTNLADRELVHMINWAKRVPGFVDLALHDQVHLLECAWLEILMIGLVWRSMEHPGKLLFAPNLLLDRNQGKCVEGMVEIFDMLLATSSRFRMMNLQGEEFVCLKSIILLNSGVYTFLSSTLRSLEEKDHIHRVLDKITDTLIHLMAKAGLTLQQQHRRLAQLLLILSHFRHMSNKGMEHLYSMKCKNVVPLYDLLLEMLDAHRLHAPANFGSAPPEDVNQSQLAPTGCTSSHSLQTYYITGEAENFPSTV
How it was run: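 Displacement of a radioligand from estrogen receptor in bovine uterine membrane preparations; scintillation signal taken at 18 hours, DMSO as baseline. Single-concentration duplicates (25 uM) preceded concentration-response follow-up of actives.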

[10] = TOX21_p53_BLA_p2_viability: Viability Assessment in the Tox21 HCT-116 p53 Agonism Beta-lactamase Assay, Phase 2 (AID 2283591);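 note: compound exposure lasted 16 h at 37 °C; actives lower the ATP signal meaning cytotoxicity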
How it was run: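 HCT116 p53-bla cells, 4000/well, dosed after 5 h plating (217-fold dilution of DMSO stocks) and incubated 16 h at 37C. Viability taken as cellular ATP by CellTiter-Glo luminescence after 30 min RT; signal loss marks cytotoxicity.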

[11] = biological target: Cellular tumor antigen p53 (Homo sapiens) (UniProt P04637); test: TOX21_p53_BLA_p2_ratio: Tox21 HCT-116 p53 Agonism Beta-lactamase Assay, Ratio, Phase 2 (AID 2283592)
Sequence of Cellular tumor antigen p53 (Homo sapiens) (P04637 whole entry, looked up): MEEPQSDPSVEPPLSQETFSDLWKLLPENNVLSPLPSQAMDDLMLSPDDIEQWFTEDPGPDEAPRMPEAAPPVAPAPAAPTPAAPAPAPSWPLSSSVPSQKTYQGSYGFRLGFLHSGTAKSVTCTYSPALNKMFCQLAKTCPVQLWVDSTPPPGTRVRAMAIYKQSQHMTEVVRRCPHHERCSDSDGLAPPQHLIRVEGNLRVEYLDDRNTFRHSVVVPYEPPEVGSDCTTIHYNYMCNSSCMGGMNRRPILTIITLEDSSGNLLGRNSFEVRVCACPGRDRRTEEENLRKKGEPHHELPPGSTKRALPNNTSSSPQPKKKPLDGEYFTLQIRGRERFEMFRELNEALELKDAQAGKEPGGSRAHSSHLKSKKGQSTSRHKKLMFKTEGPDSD
How it was run: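 HCT116 p53-bla; 4000 cells/well; 5 h pre-incubation; cpd in DMSO, 217-fold dilution; 16 h 37C/5% CO2; CCF4-AM 2 h RT; Ex 405, Em 460/530 ratio; DMSO = baseline; positive fitting direction.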

[12] = TOX21_p53_BLA_p3_viability: Viability Assessment in the Tox21 HCT-116 p53 Agonism Beta-lactamase Assay, Phase 3 (AID 2283593);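 note: cells exposed to compound for 16 h before reading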
How it was run: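 HCT116 cells, 4000/well, dosed 5 h after plating by pin transfer (217-fold dilution from DMSO stock) and incubated 16 h at 37C, 5% CO2. Viability read as ATP luminescence with CellTiter-Glo after 30 min at room temperature.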

[13] = biological target: Cellular tumor antigen p53 (Homo sapiens) (UniProt P04637); test: TOX21_p53_BLA_p3_ratio: Tox21 HCT-116 p53 Agonism Beta-lactamase Assay, Ratio, Phase 3 (AID 2283596)
How it was run: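 HCT116 p53-bla cells (4000/well) given compound in DMSO (217-fold dilution) after 5 h, incubated 16 h at 37C. CCF4-AM substrate 2 h at room temperature; 460/530 nm emission ratio, gain fitted against DMSO.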

[14] = biological target: Cellular tumor antigen p53 (Homo sapiens) (UniProt P04637); test: TOX21_p53_BLA_p5_ratio: Tox21 HCT-116 p53 Agonism Beta-lactamase Assay, Ratio, Phase 5 (AID 2283599)
How it was run: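 HCT-116 p53-bla cells (4000/well) plated 5 h, dosed with compound (217-fold DMSO dilution) for 16 h at 37 C; CCF4-AM substrate 2 h at room temperature. Activity is the 460/530 nm emission ratio (405 nm excitation), fitted in gain-of-signal direction versus DMSO.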

[15] = TOX21_p53_BLA_p5_viability: Viability Assessment in the Tox21 HCT-116 p53 Agonism Beta-lactamase Assay, Phase 5 (AID 2283600)
How it was run: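 4000 cells/well; 5 h pre-incubation; DMSO compounds pin-transferred, 217-fold dilution; 16 h, 37C/5% CO2; CCF4-AM 2 h RT; CellTiter-Glo 30 min RT; luminescence.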

[16] = biological target: Cellular tumor antigen p53 (Homo sapiens) (UniProt P04637); test: TOX21_p53_BLA_p4_ratio: Tox21 HCT-116 p53 Agonism Beta-lactamase Assay, Ratio, Phase 4 (AID 2283601)
How it was run: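 HCT-116 p53 beta-lactamase reporter cells (4000/well) preincubated 5 h, then compound (217-fold dilution of DMSO stock) for 16 h at 37C. CCF4-AM substrate added 2 h at room temperature; 460/530 nm emission ratio fitted upward versus DMSO.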

[17] = ACEA_ER_AUC_viability: ACEA Biosciences xCELLigence Real-Time Cell Analysis on Estrogen Receptor Agonism for Viability (AID 2283782);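 note: continuous compound exposure with impedance area under curve over 80 h; hit means loss of impedance signal meaning reduced cell growth or viability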
How it was run: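 T47D cells preconditioned in phenol red-free RPMI with charcoal-stripped FBS, then dosed with 8-point 1:4 series from 100 uM (up to 0.5% DMSO). Impedance monitored up to ~80 h; area-under-curve loss versus DMSO taken as viability.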

[18] = CCTE_Harrill_HTTr_Viability_MCF7: CCTE's 6-hour Cell Viability Assessment for the High-Throughput Transcriptomics (HTTr) Platform, in MCF-7 cells cultured in DMEM + 10% fetal bovine serum, Harrill Lab (AID 2284010; active = hit-call score of the fitted dose curve at least 0.9, where 1 is the maximum; inactive = score below 0.9)
How it was run: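 Membrane integrity was scored by high-content imaging of propidium iodide dye exclusion after a 6 h exposure across an eight-point dilution series. Data were fitted bidirectionally relative to DMSO as negative control and baseline.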

SMILES: Cc1occc(=O)c1O
- outcome [1]: inactive

SMILES: CCOC(=O)C(C)Oc1ccc(Oc2nc3ccc(Cl)cc3o2)cc1 (stereo not given)
- outcome [2]: inactive
- AC50 [3]: 29.9 µM (active)
- outcome [4]: inactive

SMILES: CC(C)(O)c1ccc(CNC(=O)c2cccnc2Oc2ccc3nonc3c2)cc1
- outcome [3]: inactive

SMILES: CC(O)CC(C)(C)O (stereo not given)
- outcome [2]: inactive

SMILES: Cc1ccc(C)c(C)c1
- outcome [2]: inactive

SMILES: Cc1nccn1-c1ccc(Sc2cccc(C3(C(N)=O)CCOCC3)c2)cc1
- outcome [5]: inactive
- outcome [3]: inactive
- outcome [6]: inactive

SMILES: COC(=O)c1ccccc1C(=O)O
- outcome [7]: inactive

SMILES: COC(=O)c1ccc(I)cc1S(=O)(=O)NC(=O)Nc1nc(C)nc(OC)n1
- outcome [7]: inactive

SMILES: C/C=C\C/C=C/CCCCCCCCOC(C)=O
- outcome [8]: inactive

SMILES: Clc1ccc(Nc2nnc(Cc3ccncc3)c3ccccc23)cc1
- AC50 [8]: 7.04 µM (active)

SMILES: CCOP(=S)(OCC)Oc1cnc2ccccc2n1
- outcome [9]: inactive
- outcome [10]: inactive
- outcome [11]: inactive
- outcome [12]: inactive
- outcome [13]: inactive
- outcome [14]: inactive
- outcome [15]: inactive
- outcome [16]: inactive
- outcome [17]: inactive
- outcome [18]: inactive

SMILES: COc1cccc(O)c1
- outcome [8]: inactive
